Where “and” joins values, the source holds several entries; their conditions need not be identical. Equal entries are not always repeated. Unmarked numbers belong to inactive results.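 Rule for the calls: active = calcium activation more than 3 SD above the typical response in the agonist read; inactive = the rest.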

Sequence of Thyrotropin-releasing hormone receptor (Homo sapiens) (P34981 whole entry, looked up): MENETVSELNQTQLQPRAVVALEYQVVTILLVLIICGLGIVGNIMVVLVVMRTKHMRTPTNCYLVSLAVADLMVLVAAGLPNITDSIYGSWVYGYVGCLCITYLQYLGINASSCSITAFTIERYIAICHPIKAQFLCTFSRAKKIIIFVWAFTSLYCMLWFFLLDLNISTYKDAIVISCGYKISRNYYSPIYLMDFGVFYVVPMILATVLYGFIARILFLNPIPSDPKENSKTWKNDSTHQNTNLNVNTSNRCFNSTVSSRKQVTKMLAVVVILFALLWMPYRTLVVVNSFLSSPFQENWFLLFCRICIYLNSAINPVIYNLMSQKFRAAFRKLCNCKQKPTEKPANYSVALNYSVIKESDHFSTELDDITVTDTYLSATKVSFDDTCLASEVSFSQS

This test has as its target Thyrotropin-releasing hormone receptor (Homo sapiens) (UniProt P34981). Kind of test: qHTS for Small Molecule Agonists and Allosteric Enhancers of Human TRH Receptor: Validation Screen for Agonists (AID 493127).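 Note: intracellular calcium rise by fluo-8 fluorescence before TRH EC20 addition; 0% is about no effect.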 Conditions: TRH receptor agonist cell assay; at 2 µM; stronger effect = higher value. The source says: NIH Chemical Genomics Center [NCGC]
NIH Molecular Libraries Probe Centers Network [MLPCN]
Assay Submitter (PI): Marvin Gershengorn
This project aims to identify small drug-like molecules that activate (agonists) the thyrotropin releasing hormone (TRH) receptor (TRHR) or enhance its TRH-stimulated activity (allosteric enhancers). TRHR, a drug-accessible cell surface receptor expressed in specific brain regions, and its ligand TRH have been implicated in several central nervous system disorders, including depression and anxiety. Small molecule TRHR agonists or allosteric enhancers that are metabolically stable and able to cross the blood-brain barrier might serve as probes to elucidate the roles of brain TRH receptors in animal models, and might be valuable as lead compounds for the development of drugs to treat patients with central nervous system disorders.
Upon TRHR-Gq activation in TRHR cells, intracellular calcium is released from stores in the endoplasmic reticulum. […] This validation screen measures compound-induced activation of calcium release.
For the HTS assay freshly prepared cells are plated at a density of 2000/well in 3 ul of complete DMEM medium containing 10% serum in 1536-well plates and cultured over night at 37 C in a humidified incubator with 5% CO2. The next day, 2 ul of a no wash calcium dye (ABD Bioquest) was added to the cells and plates were incubated at room temperature for 1 hour. For the assay, assay plates were loaded into the FDSS kinetic plate reader. A 10 cycle (1 second/cycle) baseline measurement is taken and then the FDSS online 1536 pintool delivers 23 nl of compound library (as well as TRH controls) to the plate. The plate is measured for kinetically at 1 cycle/sec for 180 seconds and is considered to be the agonist portion of the assay (eg, compounds which activate a positive calcium response during this portion are flagged as potential agonists). Following the 180 second read, 1 ul of either an EC20 (positive modulation assay) is delivered by an onboard pipette head. Measurements are taken kinetically for an additional 180 seconds.
TRHR FDSS Screening Protocol
1. Reagent, 3 uL 2000 cells/well 1536 TC treated Black plate in media containing 10% FCS
2. Time, 18 hours, 33.5C 5% CO2 (cells grown at 37C)
3. Reagent, 2 uL ABD fluo-8 Ca dye
4. Time, 30 min-1.5hrs hours, Room temp (6 plates/batch)
5. Detector, EX 480/EM 530C, FDSS 10 cycles baseline (1sec/cycle)
6. Compound, 23 nL of stock solution from library
7. Detector, EX 480/EM 530C, FDSS 230 cycles (1sec/cycle) Agonist mode
8. Compound, 1 ul EC20 of TRH made up in HEPES HBSS, 10 nM final
9. Detector, EX 480/EM 530C, FDSS 100 cycles (1sec/cycle) Potentiator mode
Background: In qHTS, concentration-response curves come from the screen itself.
Consider `NCCS`, for which the activation was 1.25%.
Consider `O=C(O)CCc1nc(-c2ccccc2)c(-c2ccccc2)o1`, for which the activation is -0.125%.
The figure for `Clc1ccc(Cn2c(CN3CCCC3)nc3ccccc32)cc1` is -8.12%; for `CC1=C(/C=C/C(C)=C/C=C/C(C)=C/C(=O)Nc2ccc(O)cc2)C(C)(C)CCC1` it is -0.438%; for `CC(C)NCC(O)COc1cccc2[nH]ccc12` (configuration not stated) it is -0.25%.
Take `CCN(CC)C(=O)c1ccc(O)c(OC)c1`: the activation is 0.938%.
The same measure for `O=c1cc(-c2ccc(O)cc2)oc2cc(O)cc(O)c12`: 0.5%.
Regarding `CC1(C)CCC2=C(O1)c1ccccc1C(=O)C2=O`, the activation was -3.69%.
The same measure for `O=C1NC(=O)C(c2ccccc2)(c2ccccc2)N1`: 0.438%.
As to `COc1ccccc1N1CCN(CCCNc2cc(=O)n(C)c(=O)n2C)CC1`, the activation is -2.81%.
The same measure for `CCN(CC)CCOC(=O)c1ccc(N)cc1`: -0.312%.
In the case of `CC(=O)CCCCn1c(=O)c2c(ncn2C)n(C)c1=O`, the activation is -2.31%.
Regarding `C[N+](C)(C)CCCCCC[N+](C)(C)C`, the activation is 0.625% and 0.562%.
The same measure for `CCN1CCC[C@H]1CNC(=O)c1cc(S(N)(=O)=O)ccc1OC`: 1%; for `COC(=O)[C@@H]1[C@H]2C[C@H]3c4[nH]c5ccccc5c4CCN3C[C@@H]2CC[C@@H]1O`: 0.625%.
The figure for `O=C1NCC2(CCN(CCc3ccccc3)CC2)O1` is 0.562%; for `CN(C)CCC(c1ccccc1)c1ccccn1` (configuration not stated) it is 1.44%.
For the compound `CC/C(=C(\c1ccccc1)c1ccc(OCCN(C)C)cc1)c1ccccc1`, the activation was -2.75%.
Turning to `CC(=O)c1ccc(S(=O)(=O)NC(=O)NC2CCCCC2)cc1`, the activation was 0.188%.
The figure for `Cc1cccc(C)c1OCC(C)N` (configuration not stated) is 0.438%; for `COc1cccc(-c2cc(=O)c3ccccc3o2)c1N` it is -3.44%.
The same measure for `CCCCC1C(=O)N(c2ccccc2)N(c2ccccc2)C1=O`: 1.38%.

Source of the values: PubChem BioAssay (NCATS).
